Experimental findings from PubChem BioAssay (Tox21) are described below.

Inconclusive results are not listed. Where a call stands in place of a potency, no number is given. Calls of active or inactive are those of the source. Calls come from the whole dose curve; as a rule, active = well fitted activation curve with a large enough effect in the repeat runs; inconclusive = weak or mixed curves; inactive = no such curve, though single readings can be large or run the other way.
Potency is the fitted concentration of half-maximal effect.

Nuclear receptor subfamily 1 group I member 3 (Homo sapiens), sequence (Q14994 whole entry, looked up): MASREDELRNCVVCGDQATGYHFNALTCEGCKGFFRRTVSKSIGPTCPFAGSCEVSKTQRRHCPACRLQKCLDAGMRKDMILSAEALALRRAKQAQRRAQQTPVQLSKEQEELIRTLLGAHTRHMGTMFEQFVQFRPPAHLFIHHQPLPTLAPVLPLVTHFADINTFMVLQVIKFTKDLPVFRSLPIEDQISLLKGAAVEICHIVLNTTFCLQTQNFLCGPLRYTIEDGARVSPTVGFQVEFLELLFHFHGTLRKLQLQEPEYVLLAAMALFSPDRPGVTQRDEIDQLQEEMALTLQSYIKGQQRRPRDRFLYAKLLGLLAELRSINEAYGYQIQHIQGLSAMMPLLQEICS

The experiment addresses Nuclear receptor subfamily 1 group I member 3 (Homo sapiens) (UniProt Q14994). As to the kind of experiment: qHTS assay to identify small molecule agonists of the constitutive androstane receptor (CAR) signaling pathway (AID 1224839).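 For activation: HepG2 cells stably carrying human CAR and a CYP2B6 luciferase reporter.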 Note: nearly all actives have a fitted effect of over 15% in size. The settings on record: HepG2 hCAR CYP2B6-luciferase, agonist mode, 24 h; series mostly up to 92.4 µM. An excerpt:
National Center for Advancing Translational Sciences [NCATS] NIH Chemical Genomics Center [NCGC] U.S. Environmental Protection Agency [EPA] National Institutes of Environmental Health Sciences [NIEHS] National Toxicology Program [NTP] Assay overview: The constitutive androstane receptor (CAR) is a nuclear receptor which regulates multiple drug metabolizing enzymes (DMEs) and transporters. Activating CAR will generally increase the transcription and subsequent translation of CYP2B6 and CYP3A4. These two DMEs represent about 50% of the drug metabolizing potential in the body. […] Recently, there have also been studies performed indicating CARs role in energy metabolism and cancer therapy. Therefore, inducing CARs activity could have a potential effect on diabetes and cancer. Identifying environmental toxins and compounds which modulate CAR, through the use of the Tox21 10K compound collection, will be an important step in determining the toxicity and potential therapeutic effects these factors will have on the human body.
Assay Protocol Summary: A double-stable (hCAR and CYP2B6-2.2kb) transfected cell line, derived from human hepatoma (HepG2) cells, was utilized for the duration of the quantitative high-throughput screens. The HepG2-CYP2B6-hCAR cells suspended in DMEM culture medium supplemented with 10% FBS, 5 ug/mL blasticidin, 0.5 mg/mL geneticin, 100 U/mL penicillin and 100 ug/mL streptomycin were dispensed at 2500 cells/4 uL/well in 1536-well white solid bottom plates using a Multidrop Combi. After the assay plates were incubated at 37 C/5% CO2 for 4 hrs, 23 nL of compounds at 15 concentrations (from 5-48 columns) or positive control (from 1 to 4 columns) were transferred to the assay plates using a Pintool station. One uL of PK11195, was added using a Flying Reagent Dispenser to generate a final concentration of 0.75 uM PK11195 inside each well. After a 24 hr incubation period at 37 C/5% CO2, four uL of ONE-Glo reagent was added into the assay plates using a Flying Reagent Dispenser. After a 30 min incubation period at room temperature, the luminescence intensity in the assay plates was measured using a ViewLux plate reader.
For orientation: Quantitative high-throughput screening tests each substance at several concentrations.
Turning to `CCC(=O)Oc1ccc2c(c1)CC[C@@H]1[C@@H]2CC[C@@]2(C)[C@H]1C[C@@H](OC(=O)CC)[C@@H]2OC(=O)CC`, the Potency entry is “inactive”.

As for `CCC(C)OC(C)CC` (stereo not given), the Potency result was “inactive”.

In the case of `CCNC(=O)NCc1cccc(Cl)c1`, the Potency entry is “inactive”.

Turning to `CCCCCc1cccc(=O)o1`, the Potency result was “inactive”.

As to `COC(=O)c1cccc(Cl)c1`, the Potency result was “inactive”.

On to `Fc1ccccc1`, for which the Potency entry was “inactive”.

In the case of `C=Cc1ccc(C(C)(C)C)cc1`, the Potency entry was “inactive”.

In the case of `Cc1ncc([N+](=O)[O-])n1CC(C)O` (stereo not given), the Potency entry was “inactive”.

As for `O=C1OCCO1`, the Potency result is “inactive”.

For `C=CC(=O)CCCCC`, the Potency entry was “inactive”.

Take `CCC/C=C(\C=O)CC`: the Potency entry is “inactive”.

`CCC(=O)CC`: the Potency entry is “inactive”.

`CC1(C)Oc2ccc(C#N)cc2[C@@H](N2CCCC2=O)[C@@H]1O`: the Potency result was “inactive”.

In the case of `CC(C)OC(=O)OCOP(=O)(CO[C@H](C)Cn1cnc2c(N)ncnc21)OCOC(=O)OC(C)C`, the Potency entry was “inactive”.

With `CC1(C)CC(OC(=O)CCCCCCCCC(=O)OC2CC(C)(C)NC(C)(C)C2)CC(C)(C)N1`, the activation was -1.81% [at 19 µM] (inactive).

As to `COC(=O)c1cc(Cl)cc(Cl)c1`, the Potency result was “inactive”.

In the case of `COS(=O)(=O)O`, the Potency result is “inactive”.

As to `O=S(=O)(O)c1ccc2c(N=Nc3ccc(S(=O)(=O)O)c4ccccc34)c(O)c(S(=O)(=O)O)cc2c1`, the activation was 0.066% [at 8.39 µM] (inactive).

On to `COc1cc(/C=C/C(N)=O)cc(OC)c1OC`, for which the Potency entry is “inactive”.

Regarding `O=[N+]([O-])c1c(Cl)cc(Cl)cc1Cl`, the Potency entry was “inactive”.

As to `N#Cc1cscn1`, the Potency result was “inactive”.

Regarding `O=C1CCC(=O)N1Cl`, the Potency entry was “inactive”.

Consider `CC1c2ccccc2CN1NC(=O)c1ccc(Cl)c(S(N)(=O)=O)c1` (stereo not given), for which the Potency result is “inactive”.

Consider `COc1cc(OC)nc(O[C@H](C(=O)O)C(OC)(c2ccccc2)c2ccccc2)n1`, for which the Potency entry is “inactive”.

As to `COc1cc2c(cc1OC)C(=O)C(CC1CCN(Cc3ccccc3)CC1)C2` (stereo not given), the Potency entry was “inactive”.

With `CC(C)Cn1cnc2c1c(=O)n(C)c(=O)n2C`, the Potency entry is “inactive”.

With `Cc1ccc(C(C)NC(=O)[C@@H](NC(=O)OC(C)C)C(C)C)cc1` (stereo not given in full), the Potency result was “inactive”.

Turning to `O=C[O][Al]([O]C=O)[O]C=O`, the Potency result is “inactive”.

On to `CCCCOC(=O)[C@H](C)O`, for which the Potency result was “inactive”.

As for `OC[C@@H](O)C(O)[C@@H](O)CO` (stereo not given in full), the Potency entry was “inactive”.

Turning to `CC(=O)O[C@H]1C[C@@H]2CC[C@@]1(C)C2(C)C`, the Potency result was “inactive”.

Regarding `Cc1ccc(N)cc1S(=O)(=O)O`, the Potency entry was “inactive”.

Take `O=C1NC(c2ccccc2)(c2ccccc2)C(=O)N1COP(=O)(O)O`: the Potency result was “inactive”.

Consider `C=CCCCCCCCCC(=O)OCCCC`, for which the Potency result was “inactive”.

Turning to `O=C(NCN1CCOCC1)c1cnccn1`, the Potency result was “inactive”.

Take `CC1(C)Cc2cccc(N)c2O1`: the Potency entry is “inactive”.

On to `CC(S)C(C)S` (stereo not given), for which the Potency entry is “inactive”.

Consider `N#CCC(=O)NN`, for which the Potency entry is “inactive”.

`ONc1ccccc1`: the Potency was 60.5 µM (active).

For `C/C=C(\C)C(=O)OCCc1ccccc1`, the Potency result is “inactive”.
